According to PubChem BioAssay AID1159580 (chemical genetic matrix, 2015):
Values joined by “and” are separate entries in the source; they are usually repeats but may differ in a detail not shown here. Equal values may be shown once. Among all 5,500 compounds or so, about 2,000 (36%) were called active. Not shown: some 18% with an inconclusive outcome. No stated cut-off is given here; in the data, active means normalized growth mostly below about 0.91 (no sharp cut-off); inconclusive means no clear call, values can overlap the other calls; inactive means mostly above about 0.92. Some of the results follow.

Test: chemical genetic growth profiling, strain panel (AID 1159580);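 further: tested at 20 µM; growth read once vehicle control cultures reached saturation at 30 °C; 1 = growth at the plate median or of vehicle wells; lower values mean less growth of the strain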
Conditions: S. cerevisiae deletion strains, growth OD

Measured: normalized growth

NC(=O)N1c2ccccc2C=Cc2ccccc21
inactive: locus YAL013W, strain DEP1, hits give low values 1 | locus YAL021C, strain ccr4, hits give low values 1.03 | locus YAL026C, strain drs2, hits give low values 1.02 | locus YAL030W, strain snc1, hits give low values 1.04 | locus YAL040C, strain CLN3, hits give low values 1.01 | locus YBL061C, strain skt5, hits give low values 1.03 | locus YBR009C, strain hhf1, hits give low values 1.02 | locus YBR021W, strain FUR4, hits give low values 1.03 | locus YBR023C, strain chs3, hits give low values 1.02 | locus YBR171W, strain sec66, hits give low values 1.03 | locus YBR229C, strain ROT2, hits give low values 1.03 | locus YBR231C, strain swc5, hits give low values 1.04 | locus YBR279W, strain paf1, hits give low values 1.02 | locus YCL011C, strain gbp2, hits give low values 1.02 | locus YCL016C, strain dcc1, hits give low values 1.02 | locus YCL029C, strain bik1, hits give low values 1.01 | locus YCL061C, strain MRC1, hits give low values 1.02 | locus YCL069W, strain vba3, hits give low values 1.03 | locus YCR088W, strain abp1, hits give low values 1.01 | locus YDL005C, strain med2, hits give low values 1.02 | locus YDL035C, strain GPR1, hits give low values 1.07 | locus YDL040C, strain nat1, hits give low values 1.03 | locus YDL074C, strain BRE1, hits give low values 1.03 | locus YDL101C, strain DUN1, hits give low values 1.01 | locus YDL185W, strain tfp1, hits give low values 0.963 | locus YDL192W, strain arf1, hits give low values 0.996 | locus YDR001C, strain nth1, hits give low values 1.01 | locus YDR069C, strain doa4, hits give low values 1.04 | locus YDR101C, strain arx1, hits give low values 1.01 | locus YDR137W, strain rgp1, hits give low values 1.07 | locus YDR159W, strain sac3, hits give low values 1.03 | locus YDR162C, strain NBP2, hits give low values 1.03 | locus YDR195W, strain ref2 1.06 | locus YDR297W, strain sur2, hits give low values 1.02 | locus YDR318W, strain mcm21, hits give low values 1.01 | locus YDR334W, strain swr1, hits give low values 1.03 | locus YDR335W, strain msn5, hits give low values 1.02 | locus YDR363W, strain ESC2, hits give low values 1 | locus YDR388W, hits give low values 1.01 | locus YDR392W, strain spt3, hits give low values 0.984 | locus YDR502C, strain sam2, hits give low values 0.993 | locus YEL003W, strain gim4, hits give low values 1.02 | locus YEL037C, strain rad23, hits give low values 1.02 | locus YEL061C, strain CIN8 (second series), hits give low values 1.01 | locus YEL061C, strain CIN8, hits give low values 1.01 | locus YER002W, strain NOP16, hits give low values 1.04 | locus YER015W, strain faa2, hits give low values 1.03 | locus YER016W, strain bim1, hits give low values 1.02 | locus YER110C, hits give low values 0.979 | locus YER111C, strain swi4, hits give low values 1.03 | locus YER155C, strain BEM2 (second series), hits give low values 1.01 | locus YER155C, strain BEM2, hits give low values 1.01 | locus YER167W, strain BCK2, hits give low values 1.01 | locus YFR010W, strain ubp6, hits give low values 1.05 | locus YGL078C, strain dbp3, hits give low values 0.991 | locus YGL086W, strain mad1, hits give low values 1.01 | locus YGL167C, strain pmr1, hits give low values 1.03 | locus YGL173C, strain kem1, hits give low values 1.04 | locus YGL227W, strain vid30, hits give low values 1.01 | locus YGL240W, strain doc1, hits give low values 1.02 | locus YGL248W, strain PDE1, hits give low values 1.05 | locus YGL253W, strain hxk2, hits give low values 1.01 | locus YGR078C, strain PAC10, hits give low values 1.02 and 1.01 | locus YGR135W, strain pre9, hits give low values 0.99 | locus YGR252W, strain gcn5, hits give low values 1.06 | locus YHR013C, strain ard1, hits give low values 1.02 | locus YHR027C, strain rpn1, hits give low values 1.02 | locus YHR030C, strain SLT2, hits give low values 1.01 and 1 | locus YHR079C, strain IRE1 (second series), hits give low values 0.98 | locus YHR079C, strain IRE1, hits give low values 0.99 | locus YHR094C, strain hxt1, hits give low values 1 | locus YHR129C, strain ARP1, hits give low values 0.997 | locus YHR142W, strain chs7, hits give low values 1.02 | locus YHR200W, strain rpn10, hits give low values 0.995 | locus YIL066C, strain RNR3, hits give low values 1.04 | locus YIL073C, strain SPO22, hits give low values 1.05 | locus YIL125W, strain kgd1, hits give low values 1 | locus YIR030C, strain dcg1, hits give low values 0.976 | locus YJL092W, strain hpr5, hits give low values 1.03 | locus YJL095W, strain BCK1 (second series), hits give low values 1.03 | locus YJL095W, strain BCK1, hits give low values 0.972 and 0.988 | locus YJL115W, strain asf1, hits give low values 1.03 | locus YJL129C, strain trk1, hits give low values 1.04 | locus YJL134W, strain LCB3, hits give low values 1.02 | locus YJL154C, strain vps35, hits give low values 1.01 | locus YJL164C, strain tpk1, hits give low values 1.01 | locus YJL166W, strain qcr8, hits give low values 1.02 | locus YJL168C, strain set2, hits give low values 0.994 | locus YJL187C, strain SWE1 (second series), hits give low values 1.02 | locus YJR043C, strain POL32, hits give low values 1.09 | locus YJR066W, strain TOR1, hits give low values 0.99 | locus YKL009W, strain mrt4, hits give low values 0.918 | locus YKL068W, hits give low values 1.01 | locus YKL085W, strain MDH1 (second series), hits give low values 0.986 | locus YKL085W, strain MDH1, hits give low values 0.986 | locus YKL160W, strain elf1, hits give low values 1.03 | locus YKR001C, strain vps1, hits give low values 0.989 | locus YKR026C, strain gcn3, hits give low values 1.01 | locus YKR091W, strain srl3, hits give low values 1.01 | locus YLL001W, strain dnm1, hits give low values 1.02 | locus YLL026W, hits give low values 1.03 | locus YLL041C, strain sdh2, hits give low values 1.02 | locus YLR027C, strain aat2, hits give low values 1.02 | locus YLR039C, strain RIC1, hits give low values 1.09 | locus YLR058C, strain SHM2, hits give low values 1.01 | locus YLR102C, strain apc9, hits give low values 1.01 | locus YLR113W, strain HOG1, hits give low values 0.972 | locus YLR221C, strain rsa3, hits give low values 1.01 | locus YLR258W, strain gsy2, hits give low values 1.02 | locus YLR262C, strain YPT6 (second series), hits give low values 1.03 | locus YLR262C, strain YPT6, hits give low values 1.1 | locus YLR268W, strain sec22, hits give low values 0.993 | locus YLR320W, strain mms22, hits give low values 1.03 | locus YLR330W, strain CHS5, hits give low values 1 | locus YLR342W, strain FKS1 (second series), hits give low values 1.12 | locus YLR342W, strain FKS1, hits give low values 1.03 | locus YLR357W, strain rsc2, hits give low values 1.09 | locus YLR370C, strain arc18, hits give low values 1.02 | locus YLR371W, strain rom2, hits give low values 0.994 | locus YLR384C, strain iki3, hits give low values 1.02 | locus YLR418C, strain cdc73, hits give low values 0.959 | locus YML016C, strain PPZ1, hits give low values 1.02 | locus YML032C, strain rad52, hits give low values 1 | locus YML120C, strain ndi1, hits give low values 1.03 | locus YML124C, strain tub3, hits give low values 0.998 | locus YMR058W, strain fet3, hits give low values 1.01 | locus YMR078C, strain ctf18, hits give low values 0.989 | locus YMR125W, strain sto1, hits give low values 1.03 | locus YMR129W, hits give low values 1.01 | locus YMR205C, strain PFK2, hits give low values 1.03 | locus YMR223W, strain ubp8, hits give low values 0.993 | locus YMR231W, strain pep5, hits give low values 1.03 | locus YMR263W, strain SAP30, hits give low values 1.01 | locus YMR307W, strain GAS1, hits give low values 1.18 | locus YNL067W, strain RPL9B, hits give low values 1.02 | locus YNL071W, strain lat1, hits give low values 1.02 | locus YNL128W, strain TEP1, hits give low values 1 | locus YNL175C, strain NOP13, hits give low values 1.05 | locus YNL183C, strain NPR1, hits give low values 0.948 | locus YNL197C, strain WHI3, hits give low values 1.03 | locus YNL209W, strain ssb2, hits give low values 1.02 | locus YNL224C, strain SQS1, hits give low values 1.02 | locus YNL233W, strain BNI4, hits give low values 0.981 | locus YNL248C, strain rpa49, hits give low values 1.05 | locus YNL250W, strain rad50, hits give low values 0.98 | locus YNL271C, strain bni1, hits give low values 0.977 | locus YNL298W, strain CLA4, hits give low values 0.976 | locus YNL307C, strain MCK1, hits give low values 1 | locus YNL322C, strain KRE1 (second series), hits give low values 1.03 | locus YNL322C, strain KRE1, hits give low values 1.01 | locus YNR049C, strain mso1, hits give low values 1.03 | locus YNR052C, strain pop2, hits give low values 0.994 | locus YOL006C, strain TOP1, hits give low values 1.02 | locus YOL012C, strain htz1 1.53 | locus YOL147C, strain pex11, hits give low values 0.998 | locus YOR001W, strain rrp6, hits give low values 1.04 | locus YOR061W, strain CKA2, hits give low values 1.01 | locus YOR069W, strain VPS5, hits give low values 1.04 | locus YOR070C, strain gyp1, hits give low values 1.03 | locus YOR080W, strain dia2, hits give low values 1.04 | locus YOR083W, strain WHI5 (second series), hits give low values 0.999 | locus YOR083W, strain WHI5, hits give low values 1.03 | locus YOR106W, strain vam3, hits give low values 1.04 | locus YOR136W, strain idh2, hits give low values 0.997 | locus YOR144C, strain elg1, hits give low values 1 | locus YOR184W, strain ser1, hits give low values 0.981 | locus YOR231W, strain MKK1, hits give low values 1 | locus YOR265W, strain rbl2, hits give low values 1.03 | locus YOR270C, strain vph1, hits give low values 1.1 | locus YOR290C, strain snf2, hits give low values 1.01 | locus YOR316C, strain cot1, hits give low values 0.998 | locus YPL051W, strain arl3, hits give low values 1.03 | locus YPL055C, strain LGE1, hits give low values 1.01 | locus YPL078C, strain atp4, hits give low values 1.02 | locus YPL106C, strain sse1, hits give low values 1.05 | locus YPL240C, strain hsp82, hits give low values 1.02 | locus YPL241C, strain CIN2, hits give low values 1.02 and 1.01 | locus YPL256C, strain CLN2, hits give low values 1 | locus YPR119W, strain clb2, hits give low values 0.996 | locus YPR141C, strain kar3, hits give low values 0.992 | locus YPR163C, strain tif3, hits give low values 1 | locus YPR167C, strain met16, hits give low values 0.991 | strain wtn01, hits give low values 1.01
